# According to PubChem BioAssay (NCATS):
# Records with an inconclusive call do not appear. Entries that show only a call come without a potency. The source made the active and inactive calls. The call rests on the fitted dose curve; tested in HEK293 reporter line.
# Experiment: qHTS for Inhibitors of the Functional Ribonucleoprotein Complex (vRNP) of Lassa (LASV) Arenavirus: LASV Primary Screen - GLuc reporter signal (AID 1347082); further: nearly all actives have a fitted effect of over 60% in size
# Details: LASV minigenome vRNP, Gaussia luciferase reporter; series mostly up to 57.5 µM
row,Structure (SMILES),Potency
1,CN(Cc1nc2c(N)nc(N)nc2[nH]c1=O)c1ccc(C(=O)NC(CCC(=O)O)C(=O)O)cc1 (stereo not drawn),inactive
2,COc1cc(C(=O)O[C@H]2C/C(C)=C/CC[C@@]3(C)O[C@@H]3[C@H](O)[C@@H]2C(C)C)cc(OC)c1OC,inactive
3,C=C1C[C@H](OC(=O)C(C)(O)CCl)C2C(=C)C(=O)O[C@@H]2C2C1C[C@H](O)[C@]2(O)CCl (stereo partly drawn),inactive
4,CC/C=C\[C@H](O)[C@H](O)C1=C(C)C(=O)[C@]2(O1)C(=O)N[C@@](OC)(C(=O)c1ccccc1)C2O (stereo partly drawn),inactive
5,C=C1CCC2C(C)(C)[C@H](O)CC[C@@]2(C)[C@@H]1COc1cc(=O)oc2ccccc12 (stereo partly drawn),inactive
6,C[C@]12CC[C@H]3C(=CCc4cc(O)ccc43)[C@@H]1CCC2=O,inactive
7,Cc1ccc([C@@H]2O[C@H](CO)[C@@H](O)[C@H](O)[C@@H]2O)cc1Cc1ccc(-c2ccc(F)cc2)s1,inactive
8,Nc1ncn([C@@H]2O[C@H](CO)[C@@H](O)[C@@H]2O)c(=O)n1,inactive
